An excerpt weighted towards active compounds, which were near 6% of everything screened.
D1 agonist: human D1 receptor agonism; activation, % at 2 µM; hit rate 1% among 360,000; HEK293 T-REx D1 cells, calcium flux, agonist mode; AID 504660; P21728; in the data active = activation above about 30%; note: 0% is about no effect
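Inducible HEK293 T-REx D1 cells, force-coupled to calcium signalling, were plated at 4000 cells/well with tetracycline and held overnight at 30 C. After no-wash calcium dye loading, compound-evoked calcium rise over 180 s flagged agonists.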
D3 ag: D3 dopamine receptor (human) agonism; P35462; D3R DiscoveRx beta-arrestin cells, luminescence, 90 min; hit rate 0.58% among 410,000; AID 652048; max activation, %; in the data active = max activation above about 30%; note: 0% is about no effect
Target sequence (P35462 whole entry, looked up): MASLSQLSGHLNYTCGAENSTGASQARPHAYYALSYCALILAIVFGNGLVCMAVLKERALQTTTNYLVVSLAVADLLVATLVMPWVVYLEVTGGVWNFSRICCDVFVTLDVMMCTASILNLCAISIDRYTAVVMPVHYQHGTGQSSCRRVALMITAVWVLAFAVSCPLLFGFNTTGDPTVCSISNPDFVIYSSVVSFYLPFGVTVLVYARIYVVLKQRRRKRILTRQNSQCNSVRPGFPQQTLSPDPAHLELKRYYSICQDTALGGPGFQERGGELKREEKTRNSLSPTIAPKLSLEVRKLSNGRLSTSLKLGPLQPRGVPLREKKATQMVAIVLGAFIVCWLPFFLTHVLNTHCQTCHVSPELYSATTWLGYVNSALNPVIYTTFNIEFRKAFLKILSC
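Agonist-mode cell screen: cells plated at 1500/well and incubated overnight at 37 °C, then exposed to library compounds for 90 min at 37 °C. Detection reagent was added for 30–60 min at room temperature, and luminescence was read.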
D1 potentiator: human D1 dopamine receptor positive modulation; HEK293 TREx D1 cells, calcium flux, dopamine EC20 potentiation; P21728; potentiation, % at 10 µM; AID 504651; hit rate 0.036% among 360,000; in the data active = potentiation above about 30%; note: 0% is about no effect
D3 antag: blocks the human D3 dopamine receptor; P35462; D3R cells, DiscoveRx beta-arrestin luminescence, antagonist mode; active compounds read low; max response, negative = inhibition, %; hit rate 2.5% among 360,000; AID 652054; in the data active = max response below about -50%; inconclusive = no clear call, values can overlap the other calls; note: % is set by controls: 0 for no effect and ±100 for the full control effect
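Cells plated overnight at 1500 cells/well, then exposed to library compounds with dopamine controls for 90 minutes at 37 degrees C. DiscoveRx reagent added for 30–60 minutes at room temperature; luminescence read, quantitative HTS format.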
D1 antagonist: antagonists of human D1 dopamine receptor | P21728 | HEK293 TREx D1 cells, calcium flux, dopamine EC80; active compounds read low | activity change, negative = inhibition, % at 10 µM | hit rate 3.2% among 360,000 | AID 504652; in the data active = activity change below about -30%; note: % is set by controls: 0 for no effect and ±100 for the full control effect
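Calcium flux readout: force-coupled, inducible Hek293 Trex D1 line, cells induced overnight at 30 C with tetracycline, dye-loaded 30–90 min at RT. Antagonism scored against EC80 dopamine challenge given 180 s after compound.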
The depositor's hits bear a star; ? = inconclusive; . = no result shown; ! = repeats disagree.

SMILES	D1 agonist	D3 ag	D1 potentiator	D3 antag	D1 antagonist
COC(=O)c1[nH]c2ccccc2c1NS(=O)(=O)c1ccc(F)c(C)c1	0.8	-7.4	-7.3	-8.8	-47.9*
CCC(C)NC(=S)N1CCN(C(c2ccccc2)c2ccccc2)CC1 (stereo unspecified)	-0.4	4.0	-4.5	5.5	-30.5*
O=C(O)c1cc(=O)[nH]c(=O)[nH]1	.	-2.5	.	.	.
CCCCC(=O)N(C)c1c(CC)nc2c(OCc3ccc(C(F)(F)F)cc3)cccn12	.	-10.8	.	-15.1	.
Cc1ccccc1Cn1nnc(C(=O)Nc2ccc3c(c2)OCCO3)c1N	11.5	-9.1	0.2	-3.8	1.0
COc1ccc(OC)c(NC(=O)Cn2cnc3onc(-c4ccc(Cl)cc4)c3c2=O)c1	0.1	-9.5	1.4	.	-4.5
COc1ccc([C@]23Cc4ccccc4C(O2)C2=C(CC4(CCCCC4)OC2=O)O3)cc1	2.2	.	-4.4	.	8.7
Cc1ccc(-c2cnc(C(O)c3ccc(C)cc3)[nH]2)cc1 (stereo unspecified)	.	-3.3	.	9.8	.
Cc1cc2ccccc2n1CCNC(=O)c1ccc(Br)cc1	4.0	-22.9	-3.2	.	-29.2
Fc1ccccc1Cn1c(-c2ccccc2)nc2ccccc21	14.7	4.5	0.8	.	-8.8
Cc1cccc(N2CCN(CC(O)COCc3cccs3)CC2)c1C (stereo unspecified)	7.5	57.9*	-2.3	-6.1	-3.6
O=C(NCCSCc1ccco1)Nc1cccc(Cl)c1	5.9	-15.9	-3.5	-20.2	-2.5
Cc1cc(C)nc(NN2C(=O)/C(=C/c3ccc(O)cc3)SC2=S)n1	42.9*	-20.6	-0.8	-21.6	18.8
O=C(N/N=C/C1CCCCC1)c1ccccc1-n1cccc1	2.5	36.0*	4.0	1.5	42.1
CC(=O)Nc1ccc(NC(=O)c2ccc(C3SCC(=O)N3CCc3ccccc3)cc2)cc1 (stereo unspecified)	6.1	1.1	-2.2	1.4	-52.2*
CCOc1ccccc1NC(=O)c1sc2nc3c(cc2c1N)CN(Cc1ccccc1)CC3	54.6*	-8.1	-3.5	.	16.5
Cc1cc2ccccc2n1CCNC(=O)c1ccccc1	43.1*	-2.6	-11.9	0.0	-2.0
Cc1cccc(C(=O)Nc2ccc(N3CCC(CCN4CCOCC4)CC3)c(C(=O)O)c2)c1	2.6	8.9	-5.8	.	8.7
C=CCNc1ncnc2c1ncn2[C@H]1CN(Cc2ccc(-c3ccccc3)cc2)C[C@@H](CO)O1	.	9.3	.	15.9	.
Cc1ccc(Cl)cc1NC(=S)N(CCCN1CCOCC1)Cc1ccccn1	0.1	-10.2	0.0	13.1	-74.4*
COc1ccc(-c2nc3ccccc3n2Cc2ccc(C)cc2)cc1	2.7	0.4	-4.0	?	-14.2
CS(=O)(=O)c1nc(S(=O)(=O)c2ccc(Cl)cc2)c(N2CCN(CCO)CC2)s1	0.1	-5.8	3.2	-13.0	4.2
CCCCc1c(-c2ccccc2OC)ncn1CCc1ccc(Cl)cc1	.	-14.6	.	-4.5	.
Cn1c(-c2ccc(N)cc2)nc2ccccc21	-0.5	1.1	6.0	11.8	10.9
CC[C@@]12C(=O)N(c3ccc(OC)cc3)C(=O)N1[C@H](c1ccc(Cl)cc1)[C@@H]1C(=O)N(C3CCCCC3)C(=O)[C@@H]12	4.5	-40.7	-1.1	-56.8*	-0.1
SMILES	D1 agonist	D3 ag	D1 potentiator	D3 antag	D1 antagonist
OCC[C@H]1C[C@@H](O)[C@H](O)[C@@]2(Cc3ccccc3CO2)O1	3.1	8.2	6.5	9.4	3.8
O=C(N/N=C/c1ccccn1)c1cc(-c2ccc3ccccc3c2)n[nH]1	-0.3	26.2	-0.4	18.8	6.0
FC(F)(F)c1ccccc1Cc1c(-c2cccc(Cl)c2)nc2ccc(Cl)cn12	.	56.7*	.	-15.4	.
COc1ccccc1CNc1nc(NC(C)C)nc2cc(-c3ccccc3)sc12	.	-18.7	.	-63.9*	.
Cc1noc(C)c1COC(=O)c1cccnc1Cl	4.1	-0.2	-3.2	4.5	-33.7*
C=CCC[C@@H](Cc1ccc(F)cc1)C(=O)OC[C@H](Cc1c[nH]c2ccccc12)NC(=O)[C@@H](CC=C)CC(=O)N[C@H](CO)Cc1ccccc1	.	30.6*	.	42.2	.
CCCC(=O)N1CCC1(C)C(=O)NS(=O)(=O)c1ccccc1 (stereo unspecified)	.	-5.6	.	-3.4	.
CCN(C#N)c1nc(NC(C)C)nc(NC(C)(C)C)n1	51.5*	1.7	-0.5	4.2	26.9
Nc1[nH]c2cc([N+](=O)[O-])ccc2c1-c1ccccn1	65.3*	-2.1	-12.2	-23.0	-12.1
COc1cccc2cc(C(=O)NCCc3ccccc3)oc12	57.0*	-7.8	-5.8	2.1	-34.5*
COc1ccc(CCNC(=O)c2nn(C)c3c2CS(=O)(=O)c2ccccc2-3)cc1OC	0.2	4.4	-14.7	25.0	-10.9
Nc1nc(N=Nc2ccc(O)cc2)cc(=O)[nH]1	.	-22.3	.	-90.1*	.
Cc1nn(C)cc1CNC(=O)C1C2CCC(O2)C1C(=O)O (stereo unspecified)	2.2	.	-5.2	.	3.7
O=C(NC1CCCC1)c1c[nH]c2ccc(S(=O)(=O)Nc3cccc(C(F)(F)F)c3)cc2c1=O	8.0	-12.9	2.8	.	-1.5
Cc1oc(-c2cccs2)nc1CN1CC[C@@](O)(c2ccccc2)[C@H]2CCCC[C@@H]21	4.8	-11.7	-0.1	?	2.8
COc1ccc(S(=O)(=O)N2CCCOC2CNC(=O)C(=O)NCCCN2CCOCC2)cc1C (stereo unspecified)	2.4	-8.0	-4.0	-5.2	-8.8
COC(=O)c1ccc(NC(=O)CN2CCN(c3ccccc3)CC2)cc1	2.3	32.8*	-4.2	-24.5	-19.3
COc1ccc(-c2cc(C(F)(F)F)n3nc(C(=O)Nc4sc5c(c4C(=O)OC(C)C)CCC(C)C5)cc3n2)cc1 (stereo unspecified)	0.0	4.4	-1.4	.	6.6
CCN1CCN(C(CCc2ccccc2)C(=O)NC2CCCCC2)CC1 (stereo unspecified)	.	-13.8	.	-72.7*	.
Cc1ccc2ncc(C(=O)NCCc3ccc(S(N)(=O)=O)cc3)c(=O)n2c1	0.6	-4.9	-3.9	.	-1.2
COc1ccc(C)cc1S(=O)(=O)N(CC(=O)N1CCOCC1)c1cc(C)cc(C)c1	1.9	-0.9	-2.8	-4.2	4.7
CCOC(=O)[C@]12CCC=C1N(Cc1cccc3ccccc13)C(=O)[C@H](CC(=O)NCCCN1CCCC1=O)C2	.	2.8	.	13.4	.
CCOC(=O)N1CCN(C(=O)CN(c2cc(C)ccc2OC)S(=O)(=O)c2ccc(C)cc2)CC1	3.4	-6.2	-1.9	.	-38.1*
